# PMC5540273 (PLoS ONE, 2017)
# Legend:
# Conditions in all cases: concentration: 1 μM, replicates: in singlicate; n = 1
# MEK5 = test system: T1, MEK5
# T1 construct: gene MAP2K5
# MEK6 = test system: T2, MEK6
# T2 construct: gene MAP2K6
# MELK = test system: MELK
# MERTK = test system: MERTK
# MET = test system: MET
# MINK = test system: T3, MINK
# T3 construct: gene MINK1
# MKK7 = test system: MKK7
# MKNK1 = test system: MKNK1
# MKNK2 = test system: MKNK2
# MLCK = test system: T4, MLCK
# T4 construct: gene MYLK3
# MLK1 = test system: T5, MLK1
# T5 construct: gene MAP3K9
# MLK2 = test system: MLK2
# MLK3 = test system: MLK3
# MRCKA = test system: MRCKA
# MRCKB = test system: T6, MRCKB
# T6 construct: gene CDC42BPB
# MST1R = test system: MST1R
# MST1 = test system: T7, MST1
# T7 construct: gene STK4
# MST2 = test system: T8, MST2
# T8 construct: gene STK3
# MST3 = test system: T9, MST3
# T9 construct: gene STK24
# MST4 = test system: MST4
# 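Also: KINOMEscan kinase panel screen.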
Compound,%Inh (MEK5) [%],%Inh (MEK6) [%],%Inh (MELK) [%],%Inh (MERTK) [%],%Inh (MET) [%],%Inh (MINK) [%],%Inh (MKK7) [%],%Inh (MKNK1) [%],%Inh (MKNK2) [%],%Inh (MLCK) [%],%Inh (MLK1) [%],%Inh (MLK2) [%],%Inh (MLK3) [%],%Inh (MRCKA) [%],%Inh (MRCKB) [%],%Inh (MST1R) [%],%Inh (MST1) [%],%Inh (MST2) [%],%Inh (MST3) [%],%Inh (MST4) [%]
O=C(Nc1c(F)cccc1F)c1cc(C(=O)c2ccccc2F)c[nH]1 [GSK1326180],20,0,0,18,0,47,0,10,0,2,3,21,0,0,0,0,2,0,0,0
CNc1nccc(-c2ccc3c(N)n[nH]c3c2)n1 [GSK2206003],49,9,61,21,0,59,0,41,97.9,76,4,0,10,0,0,10,30,0,13,0
CCOc1nccc(-c2c(-c3ccc(F)cc3)ncn2C2CCNCC2)n1 [SB-249175],26,18,0,18,0,49,7,57,46,2,3,14,15,0,26,0,0,0,13,11
CC(C)c1nc(-c2cccc(NS(=O)(=O)c3c(F)cccc3F)c2)c(-c2ccnc(Nc3ccc(N4CCOCC4)nc3)n2)s1.Cl [GSK1723980],99.9,37,47,50,42,17,0,10,98.8,0,89,34,73,18,0,17,0,0,13,16
Cl.O=C(Nc1ccc(Oc2ccc3[nH]c(NC(=O)c4ccco4)nc3c2)cc1)Nc1cc(C(F)(F)F)ccc1F [GW683134],85,0,0,99.6,83,0,0,46,93.5,15,28,28,49,15,0,41,17,0,8,0
Cc1ccc(-c2ccc3occ(-c4ccc(S(C)=O)cc4)c3c2)nn1 (stereo not shown),0,0,0,0,0,0,0,0,0,5,0,10,0,0,0,0,0,0,0,0
CS(=O)(=O)c1cccc(CNc2nc(Nc3ccc4c(c3)CCC(=O)N4)ncc2C(F)(F)F)c1,48,0,26,56,83,85,0,0,58,0,99.7,93.9,96.4,0,0,1,0,11,0,25
Nc1ncc(-c2cn[nH]c2)c2scc(-c3ccc4c(c3)CCN4C(=O)Cc3ccccc3)c12 [GSK2593067],99.9,0,32,73,77,33,34,0,11,6,16,0,32,0,0,27,99.4,14,0,20
Cc1ccc(C)c(NC(=O)Nc2ccc(C)c(-c3ccc(C(=O)Nc4ccncc4)cc3)c2)c1 [GSK1398473],3,0,81,22,0,6,0,0,4,0,0,0,0,24,21,26,0,34,0,0
Cc1cccc(Nc2nc(N[C@H]3CCCC[C@H]3N)ncc2C(N)=O)c1.Cl [GSK986310],98.4,5,0,64,0,73,0,0,17,13,85,40,76,13,0,44,34,0,52,34
Cc1ccc(O)cc1Nc1ccnc2ccc(C(C)(C)C)cc12 [GW856805],86,25,8,46,0,10,40,0,30,4,11,19,19,0,0,0,0,28,12,36
Cc1ccccc1CC(=O)N1CCc2cc(-c3cn(C)c4ncnc(N)c34)ccc21 [GSK2603346],99.9,73,7,46,70,0,0,7,55,6,7,0,18,0,0,46,97,0,46,54
CC(C)(C)c1ccc(C(=O)Nc2cn3cc(-n4ccnc4)ccc3n2)cc1,99,0,0,0,0,18,0,8,0,19,18,0,0,28,0,28,7,3,0,0
CN1CCN(Cc2ccc(NC(=O)Nc3ccc(N(C)c4ccnc(Nc5ccc(CS(C)(=O)=O)cc5)n4)cc3)cc2)CC1.Cl [GW827654],99.1,0,32,72,67,95.6,0,96.7,100,26,14,24,0,15,30,92.7,61,99,68,83
CN(c1ccc(NC(=O)N2CCN(CCCN3CCOCC3)CC2)cc1)c1ccnc(Nc2ccc(CS(C)(=O)=O)cc2)n1.Cl [GW830899],80,0,0,0,67,0,0,33,0,0,13,29,1,19,15,0,0,0,0,0
CCn1cnc2c(NCc3ccccc3)ncnc21 [SKF-96418],38,9,0,0,0,12,17,0,0,0,0,27,0,0,0,0,0,14,5,0
Cc1nn2c(=O)cc(N3CCO[C@H](C)C3)nc2n1Cc1cccc(Cl)c1Cl [GSK2373693],19,0,2,17,0,0,0,0,19,0,0,5,9,0,60,0,20,0,0,0
Cc1ccc(NC(=O)c2ccc(Cl)c(Cl)c2)cc1-c1ccc(C(=O)Nc2ccncc2)cc1 [GSK1398460],27,5,0,36,0,6,0,11,0,0,7,16,20,25,32,31,8,0,6,0
O=C(O)C(F)(F)F.O=c1[nH]ccc2nc(N[C@@H]3CCNC3)nc(Nc3ccc4c(c3)S(=O)(=O)CC4)c12 [GSK2181306],99.9,68,92.2,91.7,26,96.6,0,3,24,98.1,79,9,61,26,54,1,95.9,80,96.6,95.5
COc1cccc(-c2nc(-c3ccccc3)[nH]c2-c2ccncc2)c1 [SB-610250],26,100,14,9,0,10,0,22,5,0,0,0,0,41,0,23,8,0,0,0
